We go through 94 compounds from PubChem BioAssay AID626 (Vanderbilt High Throughput Screening Facility, 2007).

The whole screen tested about 64,000 compounds, of which about 1,900 (3%) were called active. This excerpt belongs to a sample that is enriched for actives. Unmarked numbers belong to inactive results.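 How the source made its calls: active means fluorescence rise, raw or as B-score row- and column-corrected plate score, outside the 99.7% band of its plate's samples, either direction; inactive means the rest.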

The test concerns Muscarinic acetylcholine receptor M1. Briefly: direct activation of M1 receptor calcium signal – CHO-M1 cells, Fluo-4 calcium, agonist mode, primary screen (AID 626). The following applies: Fluo-4 calcium fluorescence, at 10 µM, hits give high values.
For the compound `CCOC(=O)NCc1ccc2c(c1)OCO2`, the B-score is 0.801.
Then `O=C(NCCc1ccc2c(c1)OCCO2)c1cc2ccccc2o1`, with 5.92 (active); and `O=C(Nc1ccc(Cl)cc1)c1ccsn1`, with -0.00233.
Then `CN1CCC2(CC1)NC(=O)NC2=O`, with -0.874; and `CCOC(=O)N1CCN(C(=O)CSc2nnc(-c3c[nH]c4ccccc34)n2CCOC)CC1`, with 0.791.
For `COc1ccccc1NC1=NC(c2ccc(Cl)cc2)N=C(N)N1` (centres undefined) the value was 2.75 (active); for `Cc1nn(C(=O)c2ccoc2C)c(N)c1-c1ccccc1`, 0.366; for `c1ccc(CSc2nnc(-c3ccco3)n2Cc2ccccc2)cc1`, 1.61.
For `COc1ccc(-c2nn(-c3ccccc3)cc2C(=O)Nc2nc(CC(C)=O)ns2)cc1`, the B-score was 0.649.
For `CNC(=O)c1c(NC(=O)c2ccc(S(=O)(=O)N3CCOCC3)cc2)sc2c1CCC2` the value was -0.0829.
For `CCOC(=O)Nc1ccccc1N1C(=O)c2ccccc2C1=O` the value was -0.565; for `O=C(CSc1nc2ccccc2o1)N1CCN(c2ccccc2)CC1`, -0.706; for `Cc1cc(Nc2cccc(F)c2)n2ncnc2n1`, 1.22.
For `CC1CCCC(C)N1CCCNC(=O)c1cc2c(=O)n(C)c3ccccc3c2n1C` (centres undefined) the value was 0.176; for `CCCc1cc(=O)[nH]c(SCC(=O)OCc2ccccc2)n1`, -0.24.
`CC1(C)CC(O)C(CCC(O)c2ccccc2)C(C)(C)N1` (centres undefined): the B-score was 2.64.
For `Cc1ccc2oc(=O)c3cnn(CC(=O)N4CCN(c5ccccn5)CC4)c3c2c1` the value was 7.39 (active); for `COc1ccc(NC(C)=O)cc1NC(=O)CN1CCN(C2c3ccccc3-c3ccccc32)CC1`, 0.8.
Consider `CCn1c(NCCc2ccc(OC)c(OC)c2)nc2c1c(=O)n(C)c(=O)n2C`, for which the B-score is 3.33 (active).
For `CC1CCCCN1CC(=O)NCc1ccc2c(c1)OCO2` (centres undefined) the value was -0.147; for `Cc1cccc2cc(CN(Cc3nnnn3Cc3ccccc3)C3CCCC3)c(=O)[nH]c12`, 0.299.
As to `COc1cc(-c2nc(-c3ccncc3)no2)cc(OC)c1OC`, the B-score was -0.116.
As to `Cc1ccc(C(c2sc3nc(C)nn3c2O)N2CCN(c3ccccc3)CC2)cc1` (centres undefined), the B-score was -0.274.
For `O=C(NCc1ccccn1)c1ccc2nc(-c3ccco3)c(-c3ccco3)nc2c1` the value was 3.06 (active).
Regarding `COc1cccc(OCCOc2cccc(/C=N/n3cnnc3)c2)c1`, the B-score was 0.112.
For `CCOC(=O)CSc1nc2c(c(=O)n(C)c(=O)n2C)n1Cc1ccccc1F` the value was -0.066; for `Cc1nnc(SCCCn2c(N3CCCCC3)nc3c2c(=O)[nH]c(=O)n3C)s1`, -0.0644; for `CCOC(=O)C1CCN(C(=O)c2oc3ccc(S(=O)(=O)N4CCCCCC4)cc3c2C)CC1`, 1.57.
Then `CCCC(=O)Nc1cccc(-c2cn3ccsc3n2)c1`, with -2.92 (active); and `CSc1ccc(Cl)c(C(=O)OCC(=O)N2CC(C)OC(C)C2)c1` (centres undefined), with -0.691; and `COc1ccc2c(c1)C=CC1(O2)N(CCO)c2ccccc2C1(C)C` (centres undefined), with 0.737.
As for `Nc1nnc(SCCN2C(=O)c3ccccc3S2(=O)=O)s1`, the B-score was 1.12.
`O=C(Nc1nc(-c2ccc3c(c2)OCO3)cs1)c1ccncc1`: the B-score was 5.34 (active).
For `CC1Cc2ccccc2N1C(=O)CSc1nc2ccccc2o1` (centres undefined) the value was 0.106.
For `O=C(OCCO)c1cc(Cl)c(C(=O)OCCO)cc1Cl` the value was 0.283; for `O=C(c1cccc(C(=O)N2CCN(c3ccc(F)cc3)CC2)c1)N1CCN(c2ccc(F)cc2)CC1`, 3.5 (active); for `CCCn1c(=O)c(-c2ccccc2)c(O)c2ccccc21`, 0.287.
For `COc1ccc2[nH]c(=O)c(CN(Cc3nnnn3CCc3ccccc3)CC3CCCO3)cc2c1` (centres undefined), the B-score was 0.197.
Consider `Cc1ccc(CNC(=O)CN2CCN(Cc3ccc(Cl)cc3)C2=O)cc1`, for which the B-score is -0.559.
For `CCCOc1ccccc1C1CC(=O)Nc2cc3c(cc21)OCO3` (centres undefined) the value was 4.33 (active); for `O=C(Nc1cccc(C(=O)N2CCCC2)c1)c1ccccc1`, 0.113; for `CCOC(=O)c1c(C2CC2)csc1NC(=O)CSCc1c(C)noc1C`, 0.602.
For `CCOc1cccc(/C(O)=C2/C(=O)C(=O)N(CCOC)C2c2ccncc2)c1` (centres undefined) the value was -0.0327; for `Cc1ccccc1NC(=O)CNc1ccccc1N1CCCCC1`, 1.11.
For `COCCn1c(CN2CCC(Cc3ccccc3)CC2)nc2c1c(=O)n(C)c(=O)n2C` the value was 3.45 (active); for `C/C(=C(\C#N)C(=O)NCCCN1CCOCC1)N(C)C`, 0.122; for `Cc1ccnc(NC(=O)c2ccc(NC(=O)c3ccco3)cc2)c1`, 1.71.
As to `CC1(C)CC(=O)C(C=NCCC2=CCCCC2)=C(O)C1`, the B-score is 0.836.
Then `CC(=O)Nc1ccc(NC(=O)CN2CCCC(C)C2)c(Cl)c1` (centres undefined), with 6.88 (active); and `O=C(COc1ccc(Cl)cc1)Nc1ccccc1CO`, with 1.32; and `CCOc1ccc(NC(=O)CC2NCCNC2=O)cc1` (centres undefined), with 0.571.
For `CCOc1ccc(NC(=O)N2CC=C(n3c(=O)[nH]c4ccccc43)CC2)cc1` the value was 3.49 (active); for `CC(C)c1nc2oc3c(N4CCN(C)CC4)ncnc3c2c2c1CCC2`, 0.376.
For `CCOc1cc(NC(=O)c2ccco2)c(OCC)cc1NC(=O)COc1ccccc1` the value was 0.0561.
Regarding `CCS(=O)(=O)N1CCCC(C(=O)NCCCN(C)Cc2ccccc2)C1` (centres undefined), the B-score was 0.0256.
`Clc1cccc(-c2nc3nc4ccccc4nc3n2Cc2ccco2)c1`: the B-score is 2.1.
For `CCCOC(=O)Nc1ccccc1C(N)=O` the value was -0.00513; for `COC(=O)c1ccccc1NC(=O)CN(Cc1ccccc1)S(C)(=O)=O`, 0.117; for `CCOC(=O)CSC1=C(C#N)C(c2ccco2)C(C(=O)OCc2ccccc2)=C(C)N1` (centres undefined), -0.00433.
For `O=C(NCc1ccco1)c1cnn2c(C(F)(F)F)cc(-c3ccco3)nc12` the value was 0.0458; for `Cc1cc(C(F)(F)F)c(C#N)c(SCC(=O)NC2CC2)n1`, 0.0289; for `COc1ccc(N(CC(=O)NC(C)(C)C)C(=O)c2ccco2)cc1`, 3.36 (active).
As to `CCn1c(Cc2ccccc2)nnc1SCC(=O)Nc1ccccc1`, the B-score was -0.0339.
For `O=C(c1ccco1)N1CCN(CC(=O)N(C2CCCCC2)C2CCS(=O)(=O)C2)CC1` (centres undefined) the value was 1.21; for `COc1ccc(CCNC(=O)C2CCN(c3nn4c(=O)cc(C)nc4s3)CC2)cc1OC`, 4.73 (active).
As to `CCc1nc(N2CCN(c3nc(C)cc(C)n3)CC2)c2oc3ccccc3c2n1`, the B-score was 0.00663.
In the case of `c1ccc(-c2oc3ncnc(N4CCOCC4)c3c2-c2ccccc2)cc1`, the B-score is -0.65.
For `O=S1(=O)CC(NCc2ccccc2)C(Nc2ccc(Cl)cc2)C1` (centres undefined) the value was -0.0591; for `CN(C)S(=O)(=O)c1cccc(C(=O)Nc2cccnc2)c1`, 0.0444.
For `CCc1ccc2oc(-c3ccc(N)cc3)nc2c1` the value was 0.427; for `COc1ccc(C(=O)N(Cc2ccc(N(C)C)cc2)C2CCS(=O)(=O)C2)cc1` (centres undefined), 0.609.
In the case of `O/N=C1\CC2(Cc3nonc31)OCCO2`, the B-score is -0.542.
Then `COCC(C)n1c(SCc2ccc(C(=O)OC)o2)nc2ccccc2c1=O` (centres undefined), with 1.47; and `COc1ccccc1OCCC(=O)OCC(=O)NC(=O)NC(C)(C)C`, with -0.0604; and `Cc1ccc2oc(=O)c3cnn(CC(=O)N4CCCCCC4)c3c2c1`, with 0.0625.
Then `COc1ccccc1OCCOc1ccc(/C=N/n2cnnc2)cc1`, with -1.48; and `Cc1nnc(SCC(=O)NCc2cccs2)[nH]c1=O`, with 0.134; and `c1n[nH]c(NCc2ccc3c(c2)OCO3)n1`, with 2.68 (active).
For `O=C1c2ccccc2C(=O)N1CCc1nn[nH]n1` the value was 0.641; for `COc1cc(OC)cc(C(=O)NCCSCc2ccco2)c1`, -0.317; for `CCOC(=O)C1CCN(C(=O)C2CCN(S(=O)(=O)c3c(C)noc3C)CC2)CC1`, -0.00598.
In the case of `Cc1nc2ccc(S(=O)(=O)NC(C(=O)N3CCCCCC3)C(C)C)cc2s1` (centres undefined), the B-score was 0.688.
Regarding `CCCc1cc(=O)oc2c(C)c(O)c(CN3CCCCC3)cc12`, the B-score is 0.177.
Then `COc1ccc(Cn2nnc3c(=O)[nH]c(C4CCN(C(=O)c5ccccc5Cl)CC4)nc32)cc1`, with -0.0421.
Then `CCOC(=O)c1ccccc1NC(=O)CC1Nc2ccccc2NC1=O` (centres undefined), with 14.3 (active).
On to `Cc1cc(NC(=O)COc2ccc(Cl)cc2Cl)n(CCC#N)n1`, for which the B-score is -2.93 (active).
For `CC(Nc1nc(N2CCCC2)nc2ccccc12)c1ccccc1` (centres undefined) the value was 0.0749.
Then `CCCCn1c(SCC(=O)NCC2CCCO2)nc2ccc(N3CCOCC3)cc2c1=O` (centres undefined), with 0.658; and `O=C(COC(=O)CCc1c[nH]c(=O)[nH]1)Nc1ccccc1Cl`, with 2.4 (active); and `COc1ccc(N(C(=O)c2cccnc2)S(=O)(=O)c2ccc3c(c2)n(C)c(=O)n3C)cc1`, with 3.89 (active).
For `COc1ccc(S(=O)(=O)N2CCCCC2)cc1Br` the value was -0.037; for `COCCCNC(=O)c1c(F)c(F)c(F)c(F)c1F`, 0.0183; for `O=S(=O)(CCc1nc2ccccc2o1)c1ccc(Cl)cc1`, 0.134.
With `O=C1NC(Nc2nc3ccccc3s2)(C(F)(F)F)C(=O)N1C1CCCCC1` (centres undefined), the B-score was -0.752.
